hcDAF-12 act: activators of H. contortus DAF-12 nuclear receptor; HEK293 hcDAF-12 lit1-tk-luc reporter, luminescence; 0% DMSO, 100% Δ7-dafachronic acid; activation, % at 6.8 µM; 370,000 compounds, 1.4% hits;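 active = activation above the mean of all tested compounds plus 3 SD, cut at about 5.5% in these data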;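 also: 100% = response to 3 µM Δ7-dafachronic acid high control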
hgDAF12 agonist: activates the H. glycines DAF-12 receptor ligand-binding domain | HEK293 GAL4-hgDAF12 UAS-luciferase reporter, agonist luminescence; normalized to butyrate control | activation, % at 6.8 µM | 370,000 compounds, 1.8% hits;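 active = activation above a cutoff set at the mean of all screened compounds plus 3 SD, cut at about 10% in these data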;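 also: 0% = DMSO wells and 100% = sodium butyrate wells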
ssDAF-12 act: activates DAF-12 receptor from parasite S. stercoralis. activation, % at 6.8 µM. 370,000 compounds, 1% hits. AID 652126. HEK293 ssDAF-12/GRIP1 lit1-tk-luc reporter, luminescence; % of 3 µM dafachronic acid response;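 active = activation above the mean over all tested compounds plus 3 SD, cut at about 0.9% in these data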;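 also: 0% = DMSO-only wells and 100% = 3 µM delta7-dafachronic acid wells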
Rev-erbA mod: modulates human Rev-erb alpha binding to DNA; Rev-erbα–FITC-DNA binding, fluorescence polarization, 90 min; activity, % at 10 µM; 370,000 compounds, 0.79% hits; AID 1259318;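 active = activity above about 14%, limit read from the data; passing the limit was not always enough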;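 also: 0% = DMSO wells with 35 nM protein and 100% = DMSO wells with 750 nM protein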
Target sequence (P20393 whole entry, looked up): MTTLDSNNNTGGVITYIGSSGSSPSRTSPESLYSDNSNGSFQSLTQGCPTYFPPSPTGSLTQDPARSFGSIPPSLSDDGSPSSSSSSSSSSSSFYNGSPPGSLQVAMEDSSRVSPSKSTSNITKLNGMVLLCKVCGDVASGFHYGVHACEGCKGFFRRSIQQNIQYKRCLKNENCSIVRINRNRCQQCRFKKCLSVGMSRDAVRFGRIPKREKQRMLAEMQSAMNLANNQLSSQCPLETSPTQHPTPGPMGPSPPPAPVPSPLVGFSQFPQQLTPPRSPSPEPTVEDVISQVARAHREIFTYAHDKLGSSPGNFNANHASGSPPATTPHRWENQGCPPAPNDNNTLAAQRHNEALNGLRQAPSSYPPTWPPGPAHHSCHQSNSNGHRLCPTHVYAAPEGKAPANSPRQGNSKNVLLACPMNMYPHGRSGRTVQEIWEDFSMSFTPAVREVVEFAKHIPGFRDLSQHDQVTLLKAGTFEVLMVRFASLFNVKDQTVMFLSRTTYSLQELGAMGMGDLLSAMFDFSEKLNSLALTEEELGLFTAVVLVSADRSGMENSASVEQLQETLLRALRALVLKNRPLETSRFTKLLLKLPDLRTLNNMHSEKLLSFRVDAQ
DAX1 inh-1: inhibits human nuclear receptor DAX1. P51843. HEK293 Gal4-DAX1 luciferase reporter, luminescence. inhibition, % at 6.75 µM. 340,000 compounds, 0.99% hits;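 active = inhibition above the mean over all tested compounds plus 3 SD, cut at about 4.2% in these data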;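 also: 0% = DAX1-transfected cells with DMSO and 100% = empty-vector control cells with DMSO; inhibition shows as a rise in luminescence from relieved DAX1 repression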
DAX1 inh-2: inhibitors of DAX1 repression of SF-1 activated StAR promoter. inhibition, % at 6.8 µM. 370,000 compounds, 1.1% hits. HEK293T StAR-luciferase reporter, SF-1/DAX-1 repression relief. AID 652010;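 active = inhibition above the mean over all tested compounds plus 3 SD, cut at about 3.6% in these data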;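 also: 0% = DAX-1 cells with DMSO and 100% = cells lacking DAX-1 with DMSO; higher inhibition means more luminescence from relief of DAX-1 repression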
Active calls of the source: *; . = no result shown. Most compounds without a hit are left out; they make up all but 4.8% or so of the library.

SMILES	hcDAF-12 act	hgDAF12 agonist	ssDAF-12 act	Rev-erbA mod	DAX1 inh-1	DAX1 inh-2
Clc1ccc(-c2cc(CSc3ccccc3)on2)cc1	1	13*	-1	7	3	2
CO/N=C1\CN(c2nc3c(cc2F)c(=O)c(C(=O)O)cn3C2CC2)CC1CN (stereo not given)	.	.	.	-4	.	.
COc1ccc(CCNC(=O)C/C(C)=N/NC(=O)C23CC4CC(CC(C4)C2)C3)cc1OC	2	7	0.9*	-1	1	2
Cc1cc(-c2ccc(F)cc2)n2ncc(-c3ccccc3)c2n1	-3	-9	-1	-3	.	-2
CCc1ccc(Nc2nnc(SCC(=O)Nc3ccc(C(=O)O)cc3)s2)cc1	1	5	0	-5	4	3.7*
Oc1ccc(/C=N/Nc2ncc(Cl)cc2Cl)cc1	-1	3	-1	3	-1	0
Cc1ccc(NC(=O)c2ccc3nc[nH]c3c2)c(O)c1	6.2*	11*	0	-2	2	3
COc1ccc(/C=C2\CC3(OC(=O)c4cccc(F)c4)CCCN2C3)cc1 (stereo not given)	1	-4	-1	7	.	2
O=C(Nc1nc(-c2ccc3c(c2)OCO3)cs1)C1CC1	3	11*	1	-8	2	3
Cc1ccc(C(=O)C2CC2)c(C)c1	1	1	3.1*	9	-1	-1
COC(=O)[C@]12C=CCN1[C@@H](c1ccc(OC)c(OC)c1)c1c(c3ccccc3n1S(=O)(=O)c1ccc(C)cc1)C2	5.8*	1	-1	-2	.	-1
CCc1ccc(Nc2ncccc2C#N)cc1	5	3	0	-2	-1	0
Cc1ccc(S(=O)(=O)N(C)c2ccc(C(=O)NCC(c3ccccc3)N3CCCC3)cc2)cc1 (stereo not given)	-1	0	-1	2	3	4.0*
CC(=O)Nc1cccc(Oc2cnc3ccccc3n2)c1	4	6	0	-5	4.6*	2
CC(C)(C)CC(C)(C)c1ccc(OCCO)cc1	.	.	.	-4	.	.
Cn1nccc1C(=O)N/N=C/c1cccnc1	2	2	0	4	4.3*	0
Oc1cccc(N2CCN(c3cccc(O)c3)CC2)c1	2	9	0.9*	-7	.	1
Cc1ccc(-c2cc(=O)c3ccccc3[nH]2)cc1	1	4	-1	-2	3	0
O=C(Nc1ccc(Cl)cc1)N1CCN(Cc2nc3ccccc3c(=O)[nH]2)CC1	-2	0	-1	-7	.	1
Cc1nn(C)c(C)c1CNC(=O)Nc1cccc(Cl)c1	2	11*	0	-5	2	4.0*
CCc1nc(SCC(=O)NCC2CCCO2)c2oc3ccccc3c2n1 (stereo not given)	-1	-2	-1	1	1	-1
N#CN1CCC(NS(=O)(=O)c2ccc(F)cc2)C1 (stereo not given)	5	-1	-1	4	.	.
Fc1ccc(-c2nc3c4ccccc4ccn3c2Cc2cccc(F)c2)cc1	5.6*	7	0	4	.	0
O=C(OCCN1C(=O)c2ccccc2C1=O)c1cc(S(=O)(=O)N2CCOCC2)ccc1Cl	0	-1	-1	-4	0	1
CCn1cc(Br)c(C(=O)Nc2ccc(F)c(Cl)c2)n1	3	10	1.7*	-3	2	0
SMILES	hcDAF-12 act	hgDAF12 agonist	ssDAF-12 act	Rev-erbA mod	DAX1 inh-1	DAX1 inh-2
CO[C@H]([C@H](C)/C=C/N(C)C=O)[C@@H](C)C(=O)CC[C@H](C)[C@H](O)[C@H](C)[C@H]1OC(=O)/C=C/C(C)=C/C[C@H](O)C[C@@H]2C=CC[C@@H](C[C@H](OC)[C@@]3(CO3)[C@@H](OC)C[C@@H](OC)[C@@H]1C)O2	-3	-11	-2	-3	.	.
COC(=O)C1=C(C)N(C)C(=NCc2ccc3c(c2)OCO3)NC1c1ccc(F)cc1 (stereo not given)	-1	0	-1	2	.	0
Nn1c(SCC(=O)N2CCOCC2)nnc1-c1cc(-c2ccc(F)cc2)n[nH]1	-1	0	-1	3	.	2
CN(CC(=O)Nc1ccc(F)cc1)C(=O)CSc1nncs1	0	2	-1	-7	1	3.9*
COc1ccc(C(C#N)=C2C=CC(=NO)C=C2)cc1	-2	-1	1.3*	4	-1	-1
CCc1ccc(Nc2nnc(SCC(=O)N(C)C3CCS(=O)(=O)C3)s2)cc1 (stereo not given)	1	12*	0	-2	1	2
COc1ccc(N2c3ccccc3CN(Cc3ccccc3)CC2Cc2cc(OC)c(OC)c(OC)c2)cc1 (stereo not given)	-1	4	-2	0	1	2
Cc1ccnc(SCc2cc(=O)c(OC(=O)c3ccc(C)c([N+](=O)[O-])c3)co2)n1	-1	0	-1	6	.	.
FC(F)(F)c1nnc2c(Sc3ccccn3)nc3ccccc3n12	5.6*	7	0	-2	1	0
O=C1c2ccccc2C(=O)N1CCOc1cccc(Br)c1	2	10	0	3	1	4.4*
CC1CC(C)CN(CCCNC(=O)c2ccc3nc(N4CCCCC4)sc3c2)C1 (stereo not given)	4	3	-1	0	0	2
CCCCCCn1cc(CN2CC=CS2(=O)=O)nn1	-1	5	-2	1	.	0
CCCc1nc2ccc(C)cn2c1Cc1cccc(F)c1	4	10	1.9*	-5	.	3.9*
COc1cc(/C=N/n2cnnc2)ccc1OCc1ccc(C)cc1	1	12*	0	7	1	1
O=C(O)Cc1sc(Nc2ccc(Cl)cc2)nc1-c1cccs1	5.8*	9	0	-5	.	2
COc1ccc(C(=O)CC(=O)c2ccccc2O)cc1	5	11*	0	-3	2	2
CN(CCCOC(=O)c1cc2ccccc2o1)C1CN(Cc2cn(Cc3ccccc3C(F)(F)F)nn2)S(=O)(=O)C1 (stereo not given)	2	-1	-1	2	.	0
CC(COc1cccc(C#N)c1)CN1CCC(C(O)(c2ccccc2)c2ccccc2)CC1 (stereo not given)	1	0	-1	0	.	1
Nn1c(SCC(=O)NC2CCCCC2)nnc1-c1ccc(Cl)cc1	-2	-3	-1	-3	0	0
O=C(NCC(=O)N1CCN(c2ccccc2)CC1)c1ccc(Br)o1	-1	-1	0	2	1	2
COc1ccc2nc(Nc3nc(C)c(C(C)=O)s3)sc2c1	1	13*	0	-6	2	1
CN1CCCCC(NC(=O)c2ccc(F)cc2)C1=O (stereo not given)	0	-1	-2	2	.	0

High-throughput results: PubChem BioAssay, several laboratories
